Assay in all cases: PBM binding z-score (relative to random genomic background probes); higher = stronger binding; sequences stand for … in GC…GCGATTGACAGCGTAGAATGAAGG
Assay [1] has as its system RARb homodimer (NR concentration 270 nM). In outline: (§1)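 Ligand-free nuclear receptor dimers were bound for 1 h to custom Agilent 4×180K protein-binding microarrays. Detection used antibodies against each partner (one per run). Binding z-scores rest on regression-normalized fluorescence, with random background probes as the reference.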
In assay [2] the test system is RARg:RXRa (NR concentration 270 nM, RXRa partner concentration 90 nM). In outline: as §1
For assay [3], the system named is RARg homodimer (NR concentration 270 nM). In outline: as §1
For assay [4], the system named is RXRa DBDmut IVT, anti-RXR (DBD mutation: RXRa K156A/R161A, NR concentration 90 nM). In outline:
as §1

The subject of assay [5] is RXRa homodimer (NR concentration 180 nM). Put shortly:
as §1

Assay [6] deals with THRa:RXRa (NR concentration 90 nM, RXRa partner concentration 90 nM). In outline:
as §1

Assay [7] concerns THRa homodimer (NR concentration 90 nM). Put shortly: as §1
For assay [8], the system named is VDR homodimer (NR concentration 270 nM). Put shortly:
as §1

As to CCGACTGGGGCAAGGTTACCCTAACGCACAGCCA, the PBM binding z-score in assay [1] is 1.51; in assay [2], 0.945; in assay [3], 1.06; in assay [4] it was -0.485; in assay [5], 1.08; in assay [6] it was 1.47. Further, the figures for the PBM binding z-score in assay [7] and in assay [8] were 0.84 and -0.188, respectively.
TAGCCTAGGTCAGATCGGGCCAGTAGACGCTATA: the PBM binding z-score in assay [1] was 1.76; in assay [2] it was 2.74; in assay [3] it was 3.37; in assay [4] it was -0.78; in assay [5], 1.2; in assay [6] it was 3.76. The PBM binding z-score in assay [7] is -0.385; in assay [8], -0.53.
With GCTGCTAGGCCAGGTTGGTCAGCTAACGGGTACG, the PBM binding z-score in assay [1] is 6.85e-05; in assay [2], -0.5; in assay [3], -0.124; in assay [4], -0.332; in assay [5] it was -0.773; in assay [6] it was -0.787. Also, the PBM binding z-score is -1.23 in assay [7] and -0.861 in assay [8].
For the sequence CCAGACAGGTGACAGGTAACTCAGTCTGGTACGC, the PBM binding z-score was 0.331 in assay [1]; 0.209 in assay [2]; 0.537 in assay [3]; -0.242 in assay [4]; 0.665 in assay [5]; 0.126 in assay [6]. The PBM binding z-score is -0.089 in assay [7] and -0.0347 in assay [8].
As to AATACAGGGTCCCTAGGCCAGAGTAGGTACGAAT, the PBM binding z-score was -0.162 in assay [1]; 0.119 in assay [2]; 0.25 in assay [3]; -0.442 in assay [4]; 0.211 in assay [5]; 0.106 in assay [6]. Besides, the PBM binding z-score in assay [7] was -0.229; in assay [8], 0.0969.
For the sequence AGAATGAGGTTTTACGTAGATCAGGGAAGAAAGT, the PBM binding z-score in assay [1] is -0.169; in assay [2], -0.132; in assay [3], 0.114; in assay [4], 0.185; in assay [5], -0.108; in assay [6] it was 0.3. Further, the PBM binding z-score worked out at 0.0915 in assay [7] and 0.172 in assay [8].
As for AGAACGAGGGCATTGAGTTGATAGCACGGGTGGC, the PBM binding z-score in assay [1] came out at 1.01; in assay [2], 1.11; in assay [3], 1.39; in assay [4], 3.13; in assay [5], 1.04; in assay [6], 1.14. Besides, the PBM binding z-score in assay [7] is -0.127; in assay [8], 5.15.
Regarding CTCGAAAGGTCGGTTGAGGTGATTATACGGATAA, the PBM binding z-score in assay [1] is 2; in assay [2], 2.51; in assay [3] it was 2.53; in assay [4] it was 0.846; in assay [5], 2.12; in assay [6], 4.96. The PBM binding z-score worked out at 1.15 in assay [7] and 0.404 in assay [8].
On to ATCTCTATGTAACAAGTTCAGTGAAAGAGAGGAC, for which the PBM binding z-score was 1.49 in assay [1]; 0.833 in assay [2]; 1.3 in assay [3]; 0.923 in assay [4]; 0.533 in assay [5]; 0.782 in assay [6]. Moreover, the PBM binding z-score in assay [7] came to 0.323; in assay [8], 2.17.
As for ACTCGGAGGACAAAGGACAGAGCTACGCCAGTGA, the PBM binding z-score stood at 1.11 in assay [1]; 1 in assay [2]; 1.64 in assay [3]; 0.398 in assay [4]; 0.0489 in assay [5]; 0.569 in assay [6]. Besides, the PBM binding z-score in assay [7] is -0.18; in assay [8] it was -0.184.
AGAATGATGTTATACGTAGATCAGGGAAGAAAGT: the PBM binding z-score was -0.0497 in assay [1]; 0.194 in assay [2]; 0.393 in assay [3]; -0.231 in assay [4]; -0.0318 in assay [5]; -0.0993 in assay [6]. The PBM binding z-score in assay [7] was -0.533; in assay [8], -0.17.
As to CAAACTAGGTCAAGGTCATAGTCGGTTTGTGCCA, the PBM binding z-score was 4.91 in assay [1]; 5.78 in assay [2]; 6.44 in assay [3]; 2.95 in assay [4]; 5.54 in assay [5]; 4.38 in assay [6]. In addition, the PBM binding z-score in assay [7] amounted to 3.83; in assay [8], 4.29.
Regarding CAAACTAAGTCACCGGAAGGTCAAAGTCCGCATG, the PBM binding z-score in assay [1] stood at 4.37; in assay [2], 5.3; in assay [3], 3; in assay [4], 1.01; in assay [5], 3.92; in assay [6], 3.26. In addition, the figures for the PBM binding z-score in assay [7] and in assay [8] were 1.51 and 2.19, respectively.
As for TCTGCTAGGTCGGTTGGTCAGCTAACGAGCTGCC, the PBM binding z-score in assay [1] was 0.194; in assay [2], 0.057; in assay [3], 0.0646; in assay [4] it was -0.000892; in assay [5], -0.389; in assay [6], -0.409. Further, the PBM binding z-score in assay [7] is -0.643; in assay [8], -0.816.
Consider TCATATAGGTAATAGAGGTGAAAGTCGGCATCTA, for which the PBM binding z-score was 1.33 in assay [1]; 1.08 in assay [2]; 0.999 in assay [3]; 2.14 in assay [4]; 1.68 in assay [5]; 1.91 in assay [6]. The results for the PBM binding z-score in assay [7] and in assay [8] were 0.432 and 0.435, respectively.

(Values after the supplement of paper PMC6555819.)
